# Results from PubChem BioAssay (NCI).
# Compounds without any hit were thinned out: in the full panel of roughly 79,000, 15% have a hit. Unmarked numbers belong to inactive results. Activity calls are given as the source filed them. Cut-off read from the data, not from the text of the source: active = growth inhibition above about 70%; inactive = the rest.
# Assay: NCI Yeast Anticancer Drug Screen. Data for the rad18 strain (AID 177)
# Details: S. cerevisiae rad18 mutant growth inhibition, active compounds read high
# Procedure: Growth inhibition of yeast strains with defined genetic alterations is measured as a screen for potential anti-cancer activity. Selected strains with alterations in DNA damage repair or cell cycle control were exposed to compounds and growth inhibition was measured relative to vehicle treated controls. The strain used in this assay is rad18
SMILES,growth inhibition (at 1.2 µM) [%],growth inhibition (at 3.7 µM),growth inhibition (at 11.0 µM),growth inhibition (at 33.0 µM),growth inhibition (at 100.0 µM)
CC(C)(CCCCC(C)(C)[N+](C)(C)C)[N+](C)(C)C,-4,0%,-2%,-3%,-3%
Brc1ccccc1-c1ncc(-c2ccccc2)o1,-7,0%,51%,75% (active),78% (active)
CCCOC(=O)C(F)C(Br)C(=O)OCCC (stereo not given),59,93% (active),97% (active),96% (active),98% (active)
O=C(Nc1ccc(Cl)cc1)Nc1nnc2nc(C(C(=O)c3cccc([N+](=O)[O-])c3Cl)c3nc4nnc(NC(=O)Nc5ccc(Cl)cc5)n4[nH]c3=O)c(=O)[nH]n12,-1,-3%,-12%,-2%,45%
N/C(=N/N=C/c1cc(Br)cc(Br)c1O)NO,-30,-20%,75% (active),94% (active),97% (active)
Cc1ccc(CC2(OCCN(C)C)CCC(C(C)(C)C)CC2)cc1 (stereo not given),3,-14%,-12%,36%,98% (active)
Cc1cc(C)c(NC(=S)NC(=O)c2ccccc2)cc1C,-75,-62%,-73%,-41%,-46%
COc1cc(/C=C2\NC(=O)N(/C=C3\C(=O)Oc4ccccc4C3=O)C2=O)ccc1O,-1,-3%,-1%,77% (active),94% (active)
